In PubChem BioAssay AID720488 (Milwaukee Institute for Drug Discovery, 2013) one finds fluorescence interference ratio data, which are given here for 94 compounds.

“And” between values parts separate entries of the source, which are not always exact repeats. Identical values can stand only once. Out of some 16,000 compounds screened, about 960 (6%) were called active. The sample holds actives, similar compounds and a random draw of the others, so the mix is not that of the screen.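 Rule for the calls: active = compound fluorescence over control fluorescence at most 0.8, a quencher, or at least a set upper limit, an enhancer; inactive = ratio between 0.8 and the set upper limit.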

A short description of this test: Cy5 fluorescence quenchers or enhancers, artefact control for HCV NS3 helicase inhibitor project, biochemical, ChemBridge library, Cy5 readout (AID 720488). As to conditions: Cy5-dT15 DNA with NS3h, at 100 µM, actives lie on both sides, signal over control mean, under 1 quenches.
As to `CC(=O)CC(=O)Nc1ccc2c(c1)OCCO2`, the fluorescence interference ratio is 1.13 (inactive).
For the compound `COc1cccc(C2C(C(=O)Nc3ccccc3)=C(C)N=c3s/c(=C\c4c[nH]c5ccccc45)c(=O)n32)c1` (centres undefined), the fluorescence interference ratio was 1.04 (inactive).
Consider `O=C(Nc1ccc(Br)cc1)c1ccc(S(=O)(=O)N2CCCC2)cc1`, for which the fluorescence interference ratio was 0.938 (inactive).
Consider `Cc1cccc(N2C(=O)S/C(=C/c3ccc(N(C)C)cc3)C2=O)c1`, for which the fluorescence interference ratio is 0.733 (active).
Turning to `COc1cc(/C=C2/SC(=S)N(c3c(C)n(C)n(-c4ccccc4)c3=O)C2=O)c([N+](=O)[O-])cc1OC`, the fluorescence interference ratio was 0.991 (inactive).
As to `CNC(=O)C1CC(=O)N(c2ccc(F)cc2)C1` (centres undefined), the fluorescence interference ratio is 1.11 (inactive).
On to `O=C(NC(=S)Nc1ccc2oc(-c3ccc(Br)cc3)nc2c1)c1ccco1`, for which the fluorescence interference ratio was 1.09 (inactive).
Take `O=C(NCC1OCCc2ccccc21)C(c1ccccc1)c1ccccc1` (centres undefined): the fluorescence interference ratio is 1.08 (inactive).
Take `COc1ccc(OC)c(S(=O)(=O)N2CCC(Cc3ccccc3)CC2)c1`: the fluorescence interference ratio is 0.968 (inactive).
Regarding `Cc1cc(OCC(=O)Nc2c(C)cccc2C)ccc1Cl`, the fluorescence interference ratio was 0.96 (inactive).
In the case of `Oc1cccc(Nc2nc(-c3ccc(Br)cc3)cs2)c1` it was 0.941 (inactive).
In the case of `O=C(Nc1ccc2oc(-c3cccc(Cl)c3Cl)nc2c1)c1ccccc1[N+](=O)[O-]` it was 1.11 (inactive).
On to `Cc1cc(Nc2cccc(C(F)(F)F)c2)n2c(nc3ccccc32)c1C#N`, for which the fluorescence interference ratio is 1.06 (inactive).
For `Cc1ccccc1CC1S/C(=N/N=C\c2ccc(N(C)C)cc2)NC1=O` (centres undefined), the fluorescence interference ratio is 0.981 (inactive).
For `Cc1cc(C)c(NC(=O)C(=O)NCC(C)O)c(C)c1` (centres undefined), the fluorescence interference ratio was 1.01 (inactive).
In the case of `CCOC(=O)NCc1ccc(N(C)C)cc1` it was 0.963 (inactive); in that of `C=CCN1C(=O)/C(=C\c2cc(Cl)c(O)c(Cl)c2)SC1=S`, 0.772 (active); in that of `COc1ccc(C(=O)Nc2ccccc2)cc1NC(=O)C(C)Oc1ccccc1` (centres undefined), 0.898 (inactive).
Consider `O=[N+]([O-])c1ccc(-c2ccc(I)cc2)cc1`, for which the fluorescence interference ratio is 0.706 (active).
`Cc1ccc(N2C(=O)C3C4c5ccccc5C(C)(c5ccccc54)C3C2=O)cc1` (centres undefined): the fluorescence interference ratio was 0.929 (inactive).
Turning to `C=CC[n+]1c(-c2ccc(OC)cc2)csc1Nc1cccc(C)c1C`, the fluorescence interference ratio is 1.2 (active).
Turning to `O=C1NC(=O)C(=Cc2cc([N+](=O)[O-])cc(Br)c2O)C(=O)N1`, the fluorescence interference ratio was 0.895 (inactive).
For `CCOCCOCCC(C(=O)O)P(=O)(c1ccccc1)c1ccccc1` (centres undefined) the value was 0.631 (active); for `COc1cc(NC(=O)c2ccc(Br)cc2)cc([N+](=O)[O-])c1`, 0.953 (inactive).
On to `CCOC(=O)c1ccc(NC(=O)CN(c2cccc([N+](=O)[O-])c2)S(=O)(=O)c2ccccc2)cc1`, for which the fluorescence interference ratio was 0.663 (active).
`O=C(Nc1ccc([N+](=O)[O-])cc1)C1CC(=O)N(c2ccc(Cl)cc2)C1` (centres undefined): the fluorescence interference ratio was 0.885 (inactive).
`CN1C(=O)/C(=C\c2ccccc2OCCOc2ccc(Br)cc2)SC1=S`: the fluorescence interference ratio was 1.14 (inactive).
`O=C(Nc1nc2ccccc2s1)c1ccc2c(c1)OCO2`: the fluorescence interference ratio is 0.992 (inactive).
Regarding `CCOC(=O)c1ccc(-n2c(C)cc(/C=N\n3cnnc3)c2C)cc1`, the fluorescence interference ratio is 1.03 (inactive).
For the compound `O=C1C2C3C=CC(C3=C(c3ccccc3)c3ccccc3)C2C(=O)N1c1cccc(C(F)(F)F)c1` (centres undefined), the fluorescence interference ratio was 1.02 (inactive).
`COc1ccccc1NC(=O)CN(c1cccc([N+](=O)[O-])c1)S(=O)(=O)c1ccccc1`: the fluorescence interference ratio is 0.943 (inactive).
On to `CC(=O)Nc1ccc(N2C(=O)C3C4CC(=O)C(c5ccccc54)C3C2=O)cc1` (centres undefined), for which the fluorescence interference ratio was 0.654 (active).
In the case of `CC12OC3(CCCCC3)C(C)(OC13CCCCC3)O2`, the fluorescence interference ratio was 0.781 (active).
Consider `CCOC(=O)c1ccc(NC(=O)c2ccccc2OC)cc1`, for which the fluorescence interference ratio was 0.661 (active).
For `CC1=NN(C(=O)c2ccc(Br)cc2)C(O)(c2ccccc2)C1` (centres undefined) the value was 0.753 (active); for `COc1ccccc1NC(=O)c1cc(Nc2ccccc2)nc2ccccc12`, 1.05 (inactive); for `O=C(Nc1ccc(Cl)cc1C(O)c1ccccc1)c1cnn2c1NC(c1ccccc1)CC2C(F)(F)F` (centres undefined), 0.956 (inactive).
As for `CCc1ccccc1NC(=O)C(=O)NCc1ccco1`, the fluorescence interference ratio was 1.09 (inactive).
In the case of `Cc1cccc(OCC(=O)Nc2ccc(Cl)c(C(F)(F)F)c2)c1`, the fluorescence interference ratio was 1.07 (inactive).
As to `O=C(COC(=O)C1CCCN1C(=O)OCc1ccccc1)c1ccc(-c2ccccc2)cc1` (centres undefined), the fluorescence interference ratio is 1.04 (inactive).
As to `Cc1ccc(S(=O)(=O)N2CCN(Cc3ccc(F)cc3)CC2)cc1`, the fluorescence interference ratio was 0.977 (inactive).
Take `CCCOc1ccc(C(=O)Nc2ccc(N(CC)CC)cc2)cc1`: the fluorescence interference ratio was 1.28 (active).
As to `COc1ccc(C2=NN(C(C)=O)C(c3ccccc3)C2)cc1` (centres undefined), the fluorescence interference ratio is 1.05 (inactive).
As for `COc1ccc2c(c1)-c1c(ssc1=S)C(C)(C)N2C(=O)COc1ccccc1`, the fluorescence interference ratio was 0.931 (inactive).
For `CC(C)(C)NC(=O)CN(c1cccc(C(F)(F)F)c1)S(C)(=O)=O`, the fluorescence interference ratio was 1.05 (inactive).
Take `O=C(Nc1ccc(Cl)c(Cl)c1)Nc1nnc(-c2ccc(Br)cc2)s1`: the fluorescence interference ratio is 1.03 (inactive).
As for `COc1ccc(CCNc2cc(N3CCOCC3)ccc2[N+](=O)[O-])cc1OC`, the fluorescence interference ratio was 0.856 (inactive).
Consider `O=C(/C=C\c1ccccc1)Nc1ccc(Br)cn1`, for which the fluorescence interference ratio was 0.948 (inactive).
For `Cc1ccc(-c2cc(NC(=O)c3cccs3)n[nH]2)cc1` the value was 0.923 (inactive); for `CCOc1ccc(C(=O)Nc2ccc(Cl)c(-c3nc4ncccc4o3)c2)cc1Cl`, 1.17 (inactive); for `CCc1ccc2oc(-c3ccc(NC(=O)c4ccccc4[N+](=O)[O-])cc3)nc2c1`, 0.659 (active).
Turning to `CP(=O)(c1ccc(C(N)=O)cc1)c1ccc(C(N)=O)cc1`, the fluorescence interference ratio is 1.06 (inactive).
With `CN(C)c1ccc(/C=C2/SC(=S)N(c3ccc(F)cc3)C2=O)cc1`, the fluorescence interference ratio was 1.06 (inactive).
On to `S=C1NC(c2ccccc2)=NCN1c1ccc(Br)cc1`, for which the fluorescence interference ratio was 0.684 (active).
In the case of `Cc1ccc(NC(=O)c2cccc(C(=O)Nc3ccc(C)cc3)n2)cc1` it was 0.981 (inactive).
Consider `Cc1cccc(CN2CCN(S(C)(=O)=O)CC2)c1`, for which the fluorescence interference ratio is 0.788 (active).
For `CC(C)N1C(=O)/C(=C/c2ccc(O)cc2)SC1=S`, the fluorescence interference ratio was 0.867 (inactive).
In the case of `O=C(Cc1ccc(Cl)cc1)Nc1nccs1`, the fluorescence interference ratio was 0.993 (inactive).
In the case of `CSc1ccccc1NC(=O)CSc1nc2ccccc2o1`, the fluorescence interference ratio is 0.737 (active).
For `O=C(CCN1C(=O)/C(=C/c2ccccc2)SC1=S)Nc1cccc(Cl)c1` the value was 1.04 (inactive); for `Cc1cccc(NC(=O)COc2ccc3ccccc3c2)c1C`, 1.12 (inactive).
For the compound `Cc1c(N2C(=O)S/C(=C\c3ccc(N(C)C)cc3)C2=O)c(=O)n(-c2ccccc2)n1C`, the fluorescence interference ratio was 1.02 (inactive).
As to `Cc1ccc(C(=O)Nc2ccc(Cl)cn2)cc1[N+](=O)[O-]`, the fluorescence interference ratio was 1.02 (inactive).
With `Cc1cccc(NS(=O)(=O)c2ccc([N+](=O)[O-])cc2)n1`, the fluorescence interference ratio was 0.931 (inactive).
Consider `CCOc1ccc(C(=O)Nc2ccncc2)cc1`, for which the fluorescence interference ratio is 0.969 (inactive).
For `CCOC(=O)CSc1nnc(-c2cccc(Br)c2)o1` the value was 1.15 (inactive); for `CCN(CC)c1ccc(C=C2C(=O)N(C)C(=O)N(C)C2=O)c(O)c1`, 2.02 (active).
With `COc1ccc(Br)cc1/C=C1/SC(=S)N(c2cccc(C(F)(F)F)c2)C1=O`, the fluorescence interference ratio is 0.773 (active).
For `Cc1cc(Br)cc(C)c1NC(=O)c1cc2ccccc2o1` the value was 0.937 (inactive); for `Cc1cccc(N=C2NC(=O)CS2)c1C`, 1 (inactive); for `O=C(Nc1cc([N+](=O)[O-])ccc1O)c1ccc(C(=O)Nc2cc([N+](=O)[O-])ccc2O)cc1`, 1.24 (active).
For `COc1ccc(OC)c(N2C(=O)NC(=O)C(=Cc3ccc(C)o3)C2=O)c1` the value was 1.1 (inactive); for `COc1ccc(C(=O)Nc2ncc([N+](=O)[O-])s2)cc1OC`, 0.92 (inactive).
With `O=C(CCN1C(=O)/C(=C/c2cccs2)SC1=S)NC12CC3CC(CC(C3)C1)C2`, the fluorescence interference ratio was 0.998 (inactive).
As for `Cc1ccc(OCC(=O)NC(C)C)cc1`, the fluorescence interference ratio is 1.11 (inactive).
Turning to `O=C1OC(c2ccc(F)cc2)=N/C1=C\c1ccc2c(c1)OCO2`, the fluorescence interference ratio was 1.09 (inactive).
As for `COc1ccc(/C=C2\C(=O)NC(=S)N(c3ccc(Br)cc3)C2=O)cc1`, the fluorescence interference ratio was 1.05 (inactive).
Turning to `CCn1c(-c2ccc(OC)cc2)n[nH]c1=S`, the fluorescence interference ratio was 1 (inactive) and 1.01 (inactive).
As to `Cc1cc(C(=O)N2CCN(c3cccc(Cl)c3)CC2)ccc1[N+](=O)[O-]`, the fluorescence interference ratio is 0.957 (inactive).
For `CN1CCN(C(=O)c2cc3nc(-c4cccs4)cc(C(F)(F)F)n3n2)CC1` the value was 0.935 (inactive).
For `C=CCOc1ccccc1C=C1C(=O)NC(=O)NC1=O`, the fluorescence interference ratio was 0.999 (inactive).
With `COc1ccc(N2C(=O)C3C4C=CC(C4=C(C)C)C3C2=O)c([N+](=O)[O-])c1` (centres undefined), the fluorescence interference ratio was 0.887 (inactive).
In the case of `COc1cc(/C=C2/SC(=S)NC2=O)ccc1OCCOCCOc1ccc(C)cc1` it was 0.925 (inactive); in that of `O=C1NC(=Nc2cccc(O)c2)S/C1=C\c1cccc(O)c1`, 0.898 (inactive).
For `CCOc1cccc2c1NC(C)(C)c1sn(-c3ccccc3)c(=S)c1-2`, the fluorescence interference ratio was 0.947 (inactive).
In the case of `COC(=O)C1=C(O)/C(=C\c2ccccc2C(F)(F)F)N=C1C` it was 0.891 (inactive); in that of `O=C(c1ccc(S(=O)(=O)N2CCOCC2)cc1)N1CCN(c2ccccc2)CC1`, 0.907 (inactive); in that of `O=C1C2C3C=CC(C3)C2C(=O)N1/N=C\c1cccc(I)c1` (centres undefined), 0.959 (inactive).
`CCOc1ccc(-n2c(O)c(C=C3C=CC=N3)c(=O)[nH]c2=O)cc1`: the fluorescence interference ratio is 0.942 (inactive).
Regarding `CCC(C)c1ccc(NC(=O)c2ccc([N+](=O)[O-])cc2)cc1` (centres undefined), the fluorescence interference ratio was 1.06 (inactive).
For the compound `O=C(NC(=S)Nc1ccc([N+](=O)[O-])cc1O)c1ccc(Br)cc1`, the fluorescence interference ratio was 0.952 (inactive).
On to `O=C1CC2c3ccccc3C1C1C(=O)N(c3ccc(Br)cc3)C(=O)C21` (centres undefined), for which the fluorescence interference ratio is 1.04 (inactive).
In the case of `N#Cc1c(SCC(=O)c2ccc(Cl)cc2)nc2c(c1-c1ccco1)CCCC2`, the fluorescence interference ratio was 0.953 (inactive).
In the case of `CC(C)CC(=O)Nc1cc(C(=O)O)cc(C(=O)O)c1` it was 1.05 (inactive).
